Common to all, as to assay: NCI-60 one-dose screen, 48 h (100 = growth as untreated, 0 = no growth, -100 = all killed)
Holding throughout (settings): 10 µM unless noted

The subject of experiment [1] is SR leukemia.
The test system of experiment [2] is RPMI-8226 leukemia.
The subject of experiment [3] is OVCAR-8 ovarian.
Experiment [4] has as its system OVCAR-5 ovarian.
Experiment [5] relates to OVCAR-4 ovarian.
The subject of experiment [6] is SK-OV-3 ovarian.
In experiment [7] the test system is IGROV1 ovarian.
The subject of experiment [8] is OVCAR-3 ovarian.
Experiment [9] deals with HS 578T breast.
The subject of experiment [10] is NCI/ADR-RES ovarian.
Experiment [11] concerns T-47D breast.
The subject of experiment [12] is BT-549 breast.
Experiment [13] deals with MDA-MB-435 melanoma.
Experiment [14] relates to SW-620 colon.
The subject of experiment [15] is MCF7 breast.
Experiment [16] concerns HCT-116 colon.
Experiment [17] concerns HCC-2998 colon.
Experiment [18] has as its system KM12 colon.

The structures appear in SMILES notation. About 83,000 compounds went through this panel and 20% of them were active in at least one assay; those are over-represented in the sample as a whole.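 96-well plates, one dose, 48 hours. Percent growth reported; active if below 10.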 Unmarked numbers belong to inactive results. Activity calls are given as the source filed them.

Consider `CCN(CC)Cc1cc(Nc2c3ccc(Cl)cc3nc3c(C)cccc23)ccc1O`, for which the growth in experiment [1] is -18.9% (active); in experiment [2], -14.6% (active); in experiment [3], -42.6% (active); in [4], -37.7% (active); in experiment [5], -96% (active); in experiment [6], -10.3% (active). Also, the growth in experiment [7] is -49.3% (active); in [8], -71.6% (active); in [9] it was -24.4% (active); in experiment [10], -49.8% (active); in [11] it was -70.5% (active); in experiment [12], -54.3% (active). In addition, the growth in experiment [13] is -89.6% (active); in experiment [14] it was -14% (active); in experiment [15], -61.6% (active); in [16] it was -73.2% (active); in [17], -95% (active); in [18], -45.4% (active).

As to `CCNS(=O)(=O)c1ncnc2nc[nH]c12`, the growth in experiment [1] is 101%; in experiment [2] it was 92%; in experiment [3] it was 114%; in [4] it was 102%; in experiment [5], 102%; in experiment [6] it was 108%. The growth is 96.9% in experiment [7]; 113% in experiment [8]; 144% in experiment [9]; 99.7% in [10]; 104% in experiment [11]; 129% in [12]. The growth in experiment [13] is 101%; in experiment [14] it was 101%; in experiment [15], 102%; in experiment [16], 117%; in [17], 114%; in [18], 119%.

With `COc1cc(C2C(C(=O)c3cccs3)=C(O)C(=O)N2CCN2CCOCC2)cc(OC)c1OC` (configuration not stated), the growth in experiment [1] was 111%; in experiment [2] it was 108%; in [3], 113%; in [4] it was 108%; in [5], 110%; in experiment [6], 109%. In addition, the growth was 100% in [7]; 102% in experiment [8]; 112% in experiment [9]; 107% in experiment [10]; 104% in experiment [11]; 107% in experiment [12]. Besides, the growth was 99.5% in [13]; 97.2% in experiment [14]; 95.1% in experiment [15]; 101% in [16]; 101% in experiment [17]; 98.3% in experiment [18].

For the compound `CCCCCCCCCc1cc(CN2CCCCC2)c(O)c(CN2CCCCC2)c1`, the growth was 7.18% (active) in experiment [1]; 23.7% in experiment [2]; 76.6% in experiment [3]; 59.8% in experiment [4]; 41.3% in experiment [5]; 78.3% in experiment [6]. In addition, the growth in experiment [7] was 75.9%; in experiment [8] it was 41.9%; in [9] it was 72.7%; in experiment [10] it was 58.3%; in [11], 19.8%; in experiment [12], 70.1%. The growth is 78.4% in experiment [13]; 69.8% in [14]; 44% in experiment [15]; 39.1% in [16]; 68.2% in experiment [17]; 50.6% in experiment [18].

With `CCCC(=O)Oc1ccc(/C(=C(/CC)Cc2ccccc2)c2ccc(OCCN3CCCC3)cc2)cc1`, the growth in [1] is 1.36% (active); in experiment [2] it was 33.3%; in experiment [3], 96.4%; in [4], 84.2%; in experiment [5] it was 68.4%; in [6] it was 97%. The growth in experiment [7] is 74%; in experiment [8], 74.1%; in experiment [9] it was 82.7%; in experiment [10], 69.9%; in [11], 48.9%; in [12] it was 85.3%. For the same compound, the growth in experiment [13] was 57.1%; in [14], 80.5%; in [15], 24.9%; in experiment [16], 68.7%; in [17], 42.6%; in experiment [18] it was 70.8%.

Take `Cc1noc(C)c1-c1cc(O)cc(C(O)c2ccccc2)c1` (configuration not stated): the growth in experiment [1] was 27.1%; in experiment [2], 14.9%; in experiment [3] it was 38.6%; in experiment [4] it was 73.3%; in experiment [5], 32.5%; in [6], 43.7%. The growth in experiment [7] was 46%; in experiment [8], 46.7%; in [9], 33.7%; in [10], 59.2%; in experiment [11] it was 47.1%; in experiment [12] it was 64.7%. Further, the growth is 43.9% in experiment [13]; 72.1% in experiment [14]; 20.9% in [15]; 58.1% in experiment [16]; 62.2% in experiment [17]; 53.1% in [18].

For `Cc1ccc(Nc2c(C(N)=O)cnc3ccc(-c4csc(N)n4)cc23)cc1`, the growth in experiment [1] was 94.8%; in [2], 100%; in experiment [3], 101%; in experiment [4], 99.6%; in experiment [5], 87%; in experiment [6], 108%. Also, the growth in experiment [7] is 89.3%; in [8], 108%; in experiment [9] it was 92.9%; in experiment [10], 96.4%; in experiment [11] it was 96.7%; in experiment [12], 96.4%. For the same compound, the growth is 102% in [13]; 97% in experiment [14]; 92.4% in [15]; 93.5% in experiment [16]; 100% in [17]; 95.6% in [18].

Turning to `COc1ccc(-c2nc(Nc3cc(C)[nH]n3)c3ccccc3n2)cc1`, the growth in [1] is 23.7%; in experiment [2] it was 50.7%; in experiment [3] it was 83.8%; in [4], 59.8%; in [5], 60.1%; in experiment [6], 53.1%. In addition, the growth in experiment [7] was 1.47% (active); in experiment [8], 52.2%; in experiment [9], 2.72% (active); in experiment [10], 74.3%; in [11], 28.6%; in [12], 51.7%. Also, the growth is 26.6% in experiment [13]; 35.4% in [14]; 22.1% in experiment [15]; 29.5% in experiment [16]; 74.2% in [17]; 18.3% in experiment [18].

Turning to `CS(=O)(=O)c1ccc(-c2cnc3ccc(-c4cccc(S(C)(=O)=O)c4)nn23)cc1`, the growth in experiment [1] was 21.1%; in [2], 18.8%; in experiment [3], 53.1%; in experiment [4], 44.2%; in [5], 72.8%; in [6], 43.4%. The growth in experiment [7] was 14%; in experiment [8] it was 33.3%; in experiment [9] it was 10%; in experiment [10] it was 80.9%; in experiment [11] it was 18.7%; in experiment [12], 23%. Besides, the growth was 49.6% in experiment [13]; 75.6% in [14]; 18.4% in [15]; 34% in experiment [16]; 55.4% in experiment [17]; 47.1% in experiment [18].

The values are drawn from PubChem BioAssay (NCI).
